According to the supplement of paper PMC10849652:
The full data set covers some 8,800 targets. This sample favours those with a hit. About 0.5% of all pairs of compound and target were hits. Values without a mark were called inactive.

UniProt Q92796, sequence (Q92796 whole entry, looked up): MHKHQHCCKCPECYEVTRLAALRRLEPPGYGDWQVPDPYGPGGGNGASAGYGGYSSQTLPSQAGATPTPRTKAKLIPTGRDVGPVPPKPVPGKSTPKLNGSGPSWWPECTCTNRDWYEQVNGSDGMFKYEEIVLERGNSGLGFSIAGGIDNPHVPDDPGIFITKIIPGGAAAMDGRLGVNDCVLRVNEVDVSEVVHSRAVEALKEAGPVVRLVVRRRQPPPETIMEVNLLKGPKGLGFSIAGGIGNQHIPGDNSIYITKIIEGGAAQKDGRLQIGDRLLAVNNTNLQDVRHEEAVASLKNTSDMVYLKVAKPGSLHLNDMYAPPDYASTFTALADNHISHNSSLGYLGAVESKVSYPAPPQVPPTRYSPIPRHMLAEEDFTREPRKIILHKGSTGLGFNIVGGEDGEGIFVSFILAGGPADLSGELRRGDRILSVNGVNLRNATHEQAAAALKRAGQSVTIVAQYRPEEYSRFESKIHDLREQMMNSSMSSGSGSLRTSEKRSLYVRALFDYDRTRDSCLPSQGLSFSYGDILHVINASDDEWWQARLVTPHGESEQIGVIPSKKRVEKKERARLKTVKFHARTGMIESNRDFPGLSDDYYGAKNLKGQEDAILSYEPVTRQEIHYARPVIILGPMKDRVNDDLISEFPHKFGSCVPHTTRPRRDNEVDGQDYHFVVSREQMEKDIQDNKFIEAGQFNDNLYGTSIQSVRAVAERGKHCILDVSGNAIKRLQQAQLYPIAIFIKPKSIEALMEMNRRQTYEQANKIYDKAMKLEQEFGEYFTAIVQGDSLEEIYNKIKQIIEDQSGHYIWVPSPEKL
UniProt Q8TDD1, sequence (Q8TDD1 whole entry, looked up): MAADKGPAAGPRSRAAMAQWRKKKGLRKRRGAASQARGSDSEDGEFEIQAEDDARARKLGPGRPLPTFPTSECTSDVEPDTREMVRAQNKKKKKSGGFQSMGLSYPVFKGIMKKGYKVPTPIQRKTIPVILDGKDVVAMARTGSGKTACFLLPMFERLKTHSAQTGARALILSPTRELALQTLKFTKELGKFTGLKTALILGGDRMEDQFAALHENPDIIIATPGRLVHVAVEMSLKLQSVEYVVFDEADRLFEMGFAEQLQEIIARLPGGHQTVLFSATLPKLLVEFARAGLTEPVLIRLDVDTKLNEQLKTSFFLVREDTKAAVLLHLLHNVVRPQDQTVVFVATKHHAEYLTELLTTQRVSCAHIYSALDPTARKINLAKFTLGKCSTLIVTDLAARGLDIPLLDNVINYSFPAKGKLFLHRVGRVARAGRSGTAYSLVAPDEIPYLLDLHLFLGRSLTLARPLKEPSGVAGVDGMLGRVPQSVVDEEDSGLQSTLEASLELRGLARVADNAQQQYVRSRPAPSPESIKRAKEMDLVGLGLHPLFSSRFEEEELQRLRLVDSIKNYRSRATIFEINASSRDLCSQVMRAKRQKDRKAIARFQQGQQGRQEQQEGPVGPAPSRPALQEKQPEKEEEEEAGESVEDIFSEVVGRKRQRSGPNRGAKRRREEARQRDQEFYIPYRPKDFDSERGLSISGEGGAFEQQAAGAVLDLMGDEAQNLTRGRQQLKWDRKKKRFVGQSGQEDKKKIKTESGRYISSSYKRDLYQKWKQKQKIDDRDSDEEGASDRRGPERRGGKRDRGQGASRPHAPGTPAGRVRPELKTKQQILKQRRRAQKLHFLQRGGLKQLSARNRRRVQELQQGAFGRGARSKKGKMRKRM
UniProt Q96BY6, sequence (Q96BY6 whole entry, looked up): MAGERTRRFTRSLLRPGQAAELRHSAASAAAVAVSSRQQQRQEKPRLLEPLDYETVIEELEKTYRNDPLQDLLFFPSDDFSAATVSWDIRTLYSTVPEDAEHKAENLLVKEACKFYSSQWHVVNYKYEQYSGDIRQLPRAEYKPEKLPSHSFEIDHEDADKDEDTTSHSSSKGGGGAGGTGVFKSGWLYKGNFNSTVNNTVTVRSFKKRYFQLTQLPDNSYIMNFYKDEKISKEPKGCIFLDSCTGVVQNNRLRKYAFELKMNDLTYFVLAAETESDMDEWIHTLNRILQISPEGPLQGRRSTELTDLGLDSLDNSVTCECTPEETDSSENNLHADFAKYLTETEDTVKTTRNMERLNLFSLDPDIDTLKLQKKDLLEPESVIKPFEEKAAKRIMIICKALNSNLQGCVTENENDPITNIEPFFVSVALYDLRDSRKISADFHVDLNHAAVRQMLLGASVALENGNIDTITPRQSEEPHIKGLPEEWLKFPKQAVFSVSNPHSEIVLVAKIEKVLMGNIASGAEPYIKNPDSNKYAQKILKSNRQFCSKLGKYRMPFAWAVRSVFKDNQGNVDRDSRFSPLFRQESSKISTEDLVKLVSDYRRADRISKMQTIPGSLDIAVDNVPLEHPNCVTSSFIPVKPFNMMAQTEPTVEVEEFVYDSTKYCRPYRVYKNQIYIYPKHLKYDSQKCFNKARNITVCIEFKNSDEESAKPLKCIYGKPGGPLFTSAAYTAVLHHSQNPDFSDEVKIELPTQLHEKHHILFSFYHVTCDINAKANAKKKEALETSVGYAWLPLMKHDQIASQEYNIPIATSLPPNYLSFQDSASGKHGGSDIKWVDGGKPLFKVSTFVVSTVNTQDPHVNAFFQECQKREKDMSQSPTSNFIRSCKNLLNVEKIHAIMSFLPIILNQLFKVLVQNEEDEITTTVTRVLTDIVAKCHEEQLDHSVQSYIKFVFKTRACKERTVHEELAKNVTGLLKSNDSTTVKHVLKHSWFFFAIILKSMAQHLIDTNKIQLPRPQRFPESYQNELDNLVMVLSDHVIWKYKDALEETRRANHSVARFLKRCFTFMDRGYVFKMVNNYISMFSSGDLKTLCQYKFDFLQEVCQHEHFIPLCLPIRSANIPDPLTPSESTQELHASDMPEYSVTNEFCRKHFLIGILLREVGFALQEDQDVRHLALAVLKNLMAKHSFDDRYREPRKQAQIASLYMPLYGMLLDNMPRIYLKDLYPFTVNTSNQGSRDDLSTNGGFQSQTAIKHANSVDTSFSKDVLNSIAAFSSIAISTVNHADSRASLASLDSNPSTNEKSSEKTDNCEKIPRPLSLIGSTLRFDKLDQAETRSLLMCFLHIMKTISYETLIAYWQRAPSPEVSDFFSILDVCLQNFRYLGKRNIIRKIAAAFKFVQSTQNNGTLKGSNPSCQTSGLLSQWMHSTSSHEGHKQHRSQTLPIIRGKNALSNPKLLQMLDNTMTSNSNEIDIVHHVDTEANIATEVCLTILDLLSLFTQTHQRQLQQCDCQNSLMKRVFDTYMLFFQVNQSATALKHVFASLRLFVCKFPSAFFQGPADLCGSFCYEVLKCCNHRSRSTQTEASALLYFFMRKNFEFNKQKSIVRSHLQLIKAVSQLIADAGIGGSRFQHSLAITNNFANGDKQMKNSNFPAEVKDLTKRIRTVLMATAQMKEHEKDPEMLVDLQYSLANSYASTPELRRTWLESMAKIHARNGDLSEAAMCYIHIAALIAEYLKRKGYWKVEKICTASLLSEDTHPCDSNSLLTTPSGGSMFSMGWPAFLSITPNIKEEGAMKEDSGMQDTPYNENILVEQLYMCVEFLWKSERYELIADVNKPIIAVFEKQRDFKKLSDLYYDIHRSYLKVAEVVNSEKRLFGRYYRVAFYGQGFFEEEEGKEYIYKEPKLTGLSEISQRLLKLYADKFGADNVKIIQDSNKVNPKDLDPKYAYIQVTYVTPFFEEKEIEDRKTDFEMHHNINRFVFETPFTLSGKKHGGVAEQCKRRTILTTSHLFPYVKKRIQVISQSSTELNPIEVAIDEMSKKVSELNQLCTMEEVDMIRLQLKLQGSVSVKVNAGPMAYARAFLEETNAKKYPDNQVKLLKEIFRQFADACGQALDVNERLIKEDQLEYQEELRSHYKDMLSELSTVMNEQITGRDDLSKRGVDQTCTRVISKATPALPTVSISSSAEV
UniProt P51790, sequence (P51790 whole entry, looked up): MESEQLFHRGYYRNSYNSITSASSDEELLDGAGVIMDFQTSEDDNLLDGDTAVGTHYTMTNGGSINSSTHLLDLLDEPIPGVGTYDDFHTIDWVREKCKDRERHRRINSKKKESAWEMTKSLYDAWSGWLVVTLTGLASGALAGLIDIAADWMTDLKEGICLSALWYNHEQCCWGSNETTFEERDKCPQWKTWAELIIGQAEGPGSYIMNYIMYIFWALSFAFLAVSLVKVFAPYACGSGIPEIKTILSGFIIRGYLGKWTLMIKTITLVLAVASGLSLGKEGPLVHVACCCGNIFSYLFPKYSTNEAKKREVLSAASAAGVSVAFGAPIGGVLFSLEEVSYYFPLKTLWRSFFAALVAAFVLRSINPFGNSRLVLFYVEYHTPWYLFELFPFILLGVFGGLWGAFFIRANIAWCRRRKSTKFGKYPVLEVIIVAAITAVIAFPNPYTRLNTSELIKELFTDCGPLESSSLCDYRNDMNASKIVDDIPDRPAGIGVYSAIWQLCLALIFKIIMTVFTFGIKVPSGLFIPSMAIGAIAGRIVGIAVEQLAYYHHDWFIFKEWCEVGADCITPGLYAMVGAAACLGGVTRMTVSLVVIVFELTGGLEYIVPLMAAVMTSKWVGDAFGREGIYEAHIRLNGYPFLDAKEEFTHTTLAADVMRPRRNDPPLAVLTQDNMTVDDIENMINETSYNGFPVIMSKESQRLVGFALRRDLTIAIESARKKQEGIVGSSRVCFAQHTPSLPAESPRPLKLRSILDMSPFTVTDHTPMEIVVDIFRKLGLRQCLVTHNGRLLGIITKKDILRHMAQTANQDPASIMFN
UniProt P21964, sequence (P21964 whole entry, looked up): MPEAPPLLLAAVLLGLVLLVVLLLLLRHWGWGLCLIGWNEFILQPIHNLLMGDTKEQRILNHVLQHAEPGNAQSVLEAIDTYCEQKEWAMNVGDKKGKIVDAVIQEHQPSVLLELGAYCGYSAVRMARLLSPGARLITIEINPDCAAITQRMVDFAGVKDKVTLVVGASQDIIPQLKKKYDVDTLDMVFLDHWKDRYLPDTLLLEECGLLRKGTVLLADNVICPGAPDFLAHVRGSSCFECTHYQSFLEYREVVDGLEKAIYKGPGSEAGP

These targets were tested with CC1=C2C(=CC=C1)N=C(N(C2=O)C3=CC=CC=C3C)CN4C=NC5=C(N=CN=C54)N (assay: log2 fold change, soluble protein after heating vs DMSO (PISA); higher = thermal stabilisation; K562 lysate, 10 uM; active = over 0.2 and 3.5 SD of the protein, either way, in both replicates (recomputed)).
Method in brief: (§1)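 Log-two fold change in thermal stability relative to solvent controls is reported from duplicates. For each sample, crude K562 extract from dounce-homogenised pellets in PBS pH 7.4 with 1 mM MgCl2, at 1 mg/mL protein, was treated with 10 μM compound for 30 min. Aliquots heated for 3 min across 48°C-58°C were pooled, brought to 0.5% NP-40 at 4°C and cleared at 21,000xg for 90 min. The supernatant was quantified by TMTpro 16plex LC-MS/MS with channel sums equalised.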
CMIP (UniProt Q8IY22) gave a log2 fold change of -0.002.
DDX54 isoform 2 (UniProt Q8TDD1) showed a log2 fold change of 0.09.
Work on COMT (UniProt P21964) yielded a log2 fold change of -0.016.
DENND4A isoform 2 (UniProt Q7Z401) gave a log2 fold change of -0.007.
CSNK2A1 (UniProt P68400) was tested, and the log2 fold change was -0.119.
DOCK10 (UniProt Q96BY6) gave a log2 fold change of 0.062.
Work on CNOT4 isoform 9 (UniProt O95628) yielded a log2 fold change of -0.014.
Work on CYP51A1 (UniProt Q16850) yielded a log2 fold change of -0.058.
With CLCN3 isoform 2 (UniProt P51790) the log2 fold change was 0.053.
Target DLG3 isoform 2 (UniProt Q92796) has a log2 fold change of -0.085.
Work on CNST (UniProt Q6PJW8) yielded a log2 fold change of -0.018.

These targets were tested with Cc1sc2c(c1C)C(c1ccc(Cl)cc1)=N[C@@H](CC(=O)OC(C)(C)C)c1nnc(C)n1-2 in the same assay as above.
Method in brief: as §1
DEF6 (UniProt Q9H4E7) showed a log2 fold change of 0.036.
DCTN1 (UniProt Q14203) showed a log2 fold change of 0.
Work on CUEDC2 (UniProt Q9H467) yielded a log2 fold change of 0.013.
CHEK2 (UniProt O96017) gave a log2 fold change of 0.006.
DNAAF5 (UniProt Q86Y56) showed a log2 fold change of 0.016.
For CNOT6L (UniProt Q96LI5), the log2 fold change was -0.049.
CIB1 (UniProt Q99828) showed a log2 fold change of 0.023.
CLPB isoform 2 (UniProt Q9H078) gave a log2 fold change of 0.094.
For CMPK2 (UniProt Q5EBM0), the log2 fold change was 0.039.
Work on CTPS1 (UniProt P17812) yielded a log2 fold change of -0.014.
With COG6 (UniProt Q9Y2V7) the log2 fold change was -0.032.
In the case of CUX1 isoform 3 (UniProt P39880), the log2 fold change is reported as 0.025.
Work on DIAPH3 (UniProt Q9NSV4) yielded a log2 fold change of 0.099.
CTNND1 isoform 3 (UniProt O60716) showed a log2 fold change of 0.036.
Work on CHML (UniProt P26374) yielded a log2 fold change of 0.016.
DNM2 (UniProt P50570) gave a log2 fold change of 0.05.
CHORDC1 (UniProt Q9UHD1) was tested, and the log2 fold change was 0.017.
CSK (UniProt P41240) showed a log2 fold change of -0.057.
For DPM1 (UniProt O60762), the log2 fold change was 0.073.
In the case of CKAP5 (UniProt Q14008), the log2 fold change is reported as 0.014.
For DES (UniProt P17661), the log2 fold change was -0.219.
DMXL1 (UniProt Q9Y485) showed a log2 fold change of -0.005.
Work on DGCR8 (UniProt Q8WYQ5) yielded a log2 fold change of 0.029.
In the case of CMIP (UniProt Q8IY22), the log2 fold change is reported as -0.029.
In the case of DDX54 isoform 2 (UniProt Q8TDD1), the log2 fold change is reported as 0.052.
With COMT (UniProt P21964) the log2 fold change was 0.062.
Work on DENND4A isoform 2 (UniProt Q7Z401) yielded a log2 fold change of 0.039.
In the case of CSNK2A1 (UniProt P68400), the log2 fold change is reported as 0.034.
With DOCK10 (UniProt Q96BY6) the log2 fold change was -0.109.
CNOT4 isoform 9 (UniProt O95628) gave a log2 fold change of -0.066.
With CYP51A1 (UniProt Q16850) the log2 fold change was -0.028.
With CLCN3 isoform 2 (UniProt P51790) the log2 fold change was -0.015.
Target DLG3 isoform 2 (UniProt Q92796) has a log2 fold change of 0.019.
Target CNST (UniProt Q6PJW8) has a log2 fold change of 0.004.

The targets below were run with c1ccc([C@@H]2C[C@H]2NC2CCNCC2)cc1 in the same assay as above.
Method in brief: as §1
In the case of DEF6 (UniProt Q9H4E7), the log2 fold change is reported as -0.037.
Target DCTN1 (UniProt Q14203) has a log2 fold change of 0.034.
CUEDC2 (UniProt Q9H467) showed a log2 fold change of 0.11.
CHEK2 (UniProt O96017) was tested, and the log2 fold change was 0.014.
DNAAF5 (UniProt Q86Y56) was tested, and the log2 fold change was 0.064.
CNOT6L (UniProt Q96LI5) showed a log2 fold change of -0.164.
CIB1 (UniProt Q99828) was tested, and the log2 fold change was 0.03.
CLPB isoform 2 (UniProt Q9H078) was tested, and the log2 fold change was 0.079.
CMPK2 (UniProt Q5EBM0) was tested, and the log2 fold change was -0.098.
Target CTPS1 (UniProt P17812) has a log2 fold change of 0.023.
COG6 (UniProt Q9Y2V7) showed a log2 fold change of 0.069.
For CUX1 isoform 3 (UniProt P39880), the log2 fold change was 0.03.
DIAPH3 (UniProt Q9NSV4) gave a log2 fold change of 0.195.
With CTNND1 isoform 3 (UniProt O60716) the log2 fold change was 0.028.
Work on CHML (UniProt P26374) yielded a log2 fold change of -0.03.
DNM2 (UniProt P50570) was tested, and the log2 fold change was 0.057.
For CHORDC1 (UniProt Q9UHD1), the log2 fold change was 0.037.
Target CSK (UniProt P41240) has a log2 fold change of -0.037.
In the case of DPM1 (UniProt O60762), the log2 fold change is reported as 0.093.
Work on CKAP5 (UniProt Q14008) yielded a log2 fold change of 0.048.
For DES (UniProt P17661), the log2 fold change was -0.131.
With DMXL1 (UniProt Q9Y485) the log2 fold change was 0.016.
In the case of DGCR8 (UniProt Q8WYQ5), the log2 fold change is reported as 0.017.
For CMIP (UniProt Q8IY22), the log2 fold change was 0.032.
DDX54 isoform 2 (UniProt Q8TDD1) showed a log2 fold change of 0.008.
In the case of COMT (UniProt P21964), the log2 fold change is reported as 0.054.
Work on DENND4A isoform 2 (UniProt Q7Z401) yielded a log2 fold change of -0.064.
Target CSNK2A1 (UniProt P68400) has a log2 fold change of 0.005.
Target DOCK10 (UniProt Q96BY6) has a log2 fold change of -0.491.
CNOT4 isoform 9 (UniProt O95628) showed a log2 fold change of -0.551.
Work on CYP51A1 (UniProt Q16850) yielded a log2 fold change of -0.007.
CLCN3 isoform 2 (UniProt P51790) was tested, and the log2 fold change was 0.033.
For DLG3 isoform 2 (UniProt Q92796), the log2 fold change was 0.048.
Work on CNST (UniProt Q6PJW8) yielded a log2 fold change of -0.031.
